Screens (PubChem BioAssay)
This is a sample that favours compounds with a hit; in the whole collection about 0.51% have one here.
Tat export inh: E. coli Tat export inhibitors, primary screen, MC4100, TorA-mCherry reporter, fluorescence, single point; inhibition, % at 10 µM; 0.036% of 340,000 active;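 active = mean replicate inhibition at least 50% and at least half of replicates individually reaching 50%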;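 also: exported cargo escapes ClpAP degradation while cytoplasmic cargo is degraded and loses fluorescence; 0% = median of neutral control wells and 100% = median of NaSCN control wells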
E coli growth-1: E. coli V3065 growth inhibition, primary screen, counter-screen for AddAB inhibitor project, absorbance, OD600; 18 h; inhibition, % at 11.9 µM; 0.27% of 330,000 active; AID 449728, 2010;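 active = inhibition above the campaign's mean inhibition across all tested compounds plus 3 SD, cut at about 9.9% in these data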;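 also: uninfected addAB+ strain grown without phage in ampicillin broth; 0% = DMSO wells and 100% = ciprofloxacin 0.95 µg/ml wells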
E coli growth-2: E. coli growth inhibition, primary screen, OD600; AID 1053175, 2014; OD600 absorbance (no concentration beside the values); 0.21% of 330,000 active; Escherichia coli growth, 23 h; hits give low values;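 active = OD600 absorbance below the run mean of sample wells minus 3.6 SD, in any replicate, cut at about 0.56 in these data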
AddAB inh: growth inhibition of E. coli expressing H. pylori AddAB, primary screen, AddAB inhibitor project, absorbance; inhibition, % at 11.9 µM; 0.29% of 330,000 active; in the data active = inhibition above about 12%;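 also: 0% = vehicle wells of infected cells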
phage Ecoli inh: growth loss of phage-infected E. coli, primary screen, RecBCD inhibitor project, absorbance, with phage, HTS; inhibition, % at 11.9 µM; 0.26% of 360,000 active; AID 651602, 2012; in the data active = inhibition above about 11%
RecBCD conf: growth loss of phage-infected RecBCD+ E. coli, confirmation, RecBCD inhibitor project, absorbance, E. coli V66, T4 gene 2 phage | shares compounds with phage Ecoli inh | E. coli V66 + T4 2- phage, growth OD | inhibition, % at 11.9 µM | 45% of 890 active;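 active = mean inhibition over triplicates exceeding the hit threshold derived in the original primary screen, cut at about 11% in these data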
Ecoli viability: E. coli viability inhibition, counter-screen for RecBCD inhibitor project, absorbance, high throughput; AID 651983, 2013; absorbance (OD) growth; inhibition, % at 11.9 µM; shares compounds with phage Ecoli inh; 29% of 890 active; in the data active = inhibition above about 20%;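 also: E. coli strain V66 grown with compound alone and no phage infection; 0% = bacteria with DMSO vehicle only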
AddAB counter: growth loss of phage-infected AddAB-carrying E. coli, confirmation, counter-screen for RecBCD inhibitor project, absorbance, E. coli V3065, T4 phage; AID 651984, 2013; inhibition, % at 11.9 µM; shares compounds with phage Ecoli inh; 45% of 890 active; E. coli expressing H. pylori AddAB + T4 phage, OD growth; gene 2 mutant T4, recBCD-deleted host;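 active = mean inhibition above the solvent-only control wells' mean plus 3 SD, cut at about 22% in these data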;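 also: higher means less bacterial growth from phage killing when AddAB is blocked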
Starred values were filed as active, the others as inactive; / = not tested or not shown; ! = not active in a repeat.

SMILES	Tat export inh	E coli growth-1	E coli growth-2	AddAB inh	phage Ecoli inh	RecBCD conf	Ecoli viability	AddAB counter
CN(Cc1ccccc1)C(=O)COC(=O)C1=NNC(=O)CC1	7	1	0.72	2	3	/	/	/
c1nc(SSc2ncnc3nc[nH]c23)c2[nH]cnc2n1	-20	/	/	/	24*	58*	58*	75*
CC(=NNC(=S)N1CCCCC1)c1ccccn1	/	/	/	/	4	/	/	/
CN(C(=O)c1cc(COc2ccc(F)c(F)c2)on1)C1CCOC1 (stereo unspecified)	-6	0	0.65	-11	11*	-1	-1	4
C=C(C)C(=O)Nc1cccc(C2=NOC3(C2)CC(C(N)=O)N(C(=O)C=CC)C3)c1 (stereo unspecified)	/	/	0.66	/	/	/	/	/
Cc1cc(N2CCOCC2)ccc1C=C[N+](=O)[O-]	/	/	0.69	/	/	/	/	/
CC1CN(C(C)CO)C(=O)c2cccc(NS(=O)(=O)c3cn(C)cn3)c2OC1CN(C)Cc1ccc(C(=O)O)cc1 (stereo unspecified)	/	/	0.68	/	/	/	/	/
O=c1cc(-c2ccccc2)oc2cc(O)c(O)c(O)c12	10	11*	0.69	12	12*	6	9	7
CCn1c(C)cc(C(=O)COC(=O)CNC(=O)c2ccco2)c1C	/	/	/	/	11*	6	10	3
Cc1cc(NS(=O)(=O)c2ccc(NC(=S)Nc3ccc(Cl)cc3C)cc2)no1	-14	5	0.7	6	12*	3	2	12
Cc1cccc(C2C3C(=O)N(C)C(=O)C3C3C(=O)Nc4ccccc4C(=O)N32)c1 (stereo unspecified)	/	/	0.64	/	/	/	/	/
O=C(/C(=N/N=C/c1ccc(O)c(O)c1O)c1ccccc1)c1ccccc1	6	6	/	7	12*	6	6	7
CCCCC1CNCCN1CC1(c2ccccc2)CC1 (stereo unspecified)	/	/	0.66	/	/	/	/	/
Cc1nnc(SCC2=C(C(=O)O)N3C(=O)C(NC(=O)Cn4nc(C(F)F)c(Cl)c4C)C3SC2)s1 (stereo unspecified)	17	2	0.62	-1	4	/	/	/
Cc1cc(Cl)c2ccc3ccccc3c2n1	-2	0	0.69	0	3	/	/	/
O=C(CSc1ncccn1)Nc1ccc2c(c1)OCO2	6	-1	0.71	1	1	/	/	/
Nc1nc(=S)c2ncn(C3OC(CO)CC3O)c2[nH]1 (stereo unspecified)	-3	/	/	/	12*	12*	11	38*
Cc1cn(C2CCC(CO)O2)c(=O)[nH]c1=O (stereo unspecified)	-1	/	0.56	/	24*	20*	12	60*
CCN1CCN(C(=O)N(c2ccccc2)c2ccccc2)CC1	1	-2	0.69	-4	2	/	/	/
O=C1CN(S(=O)(=O)c2cc(Br)ccc2Br)CCN1	-3	0	0.69	2	2	/	/	/
CC1CN(N=Cc2ccc([N+](=O)[O-])o2)C(=N)O1 (stereo unspecified)	12	/	0.065*	/	46*	85*	102*	103*
Cc1ccc(C(=O)Nc2ccc3ccccc3n2)cc1	-4	-1	0.66	4	2	/	/	/
CCNS(=O)(=O)c1ccc(NC(=O)Cn2nc(C(F)(F)F)cc2C)cc1	-10	11*	0.69	11	12*	5	6	7
CNc1cccnc1C=NNC(N)=S	-10	/	/	/	4	/	/	/
O=C(CCSc1nc2ccccc2s1)N/N=C/c1c(O)ccc2ccccc12	-6	12*	/	8	17*	7	10	18
SMILES	Tat export inh	E coli growth-1	E coli growth-2	AddAB inh	phage Ecoli inh	RecBCD conf	Ecoli viability	AddAB counter
COc1ccc(S(=O)(=O)Nc2ccc3c(c2)CC(=O)N(C(C)CO)CC(C)C(CN(C)C(=O)Nc2ccc4c(c2)OCO4)O3)cc1 (stereo unspecified)	/	/	0.62	/	/	/	/	/
CN(C)c1ccc(Nc2nc(N)c3ccccc3n2)cc1	-4	4	/	1	2	/	/	/
CCC(C)C(CNC(C)CNC)NCCC(c1ccccc1)c1ccccc1 (stereo unspecified)	/	/	0.68	/	/	/	/	/
CCN(CC)S(=O)(=O)c1cccc(C(=O)N/N=C/c2ccc(O)c(O)c2O)c1	5	10	/	14*	14*	6	5	8
O=C(COc1ccccc1Cl)Nc1nnc(S(=O)(=O)N2CCCC2)s1	3	1	0.77	1	36*	-2	-2	-1
COc1cc2c(cc1OC)CN(C(=S)Nc1ccccc1)CC2	1	2	0.72	0	-1	/	/	/
Oc1c(I)cc(I)c2cccnc12	-4	1	0.43*	-1	23*	26*	30*	25*
O=C(c1ccco1)N1CCCN(Cc2nc(-c3ccc4c(c3)OCO4)no2)CC1	4	0	0.68	-2	15*	1	1	-2
O=[N+]([O-])c1ccc(C=Nc2cccc3ccccc23)s1	4	-1	0.51*	-1	/	/	/	/
O=C(NCCC1=CCCCC1)C1CCN(S(=O)(=O)c2ccccc2)CC1	-2	-3	0.69	-2	4	/	/	/
Nc1ncn([C@H]2C[C@H](O)[C@@H](CO)O2)c(=O)n1	-9	4	/	3	12*	14*	8	34*
O=C(Nc1ccc(F)cc1)Nc1csc2ccccc12	/	3	0.58	7	13*	3	5	-2
CC(C)c1ccc(S(=O)(=O)N=C2C=C(Sc3ncn[nH]3)C(=O)c3ccccc32)cc1	/	/	0.62	/	/	/	/	/
Cc1ccc(NCC(=O)N/N=C\c2ccc([N+](=O)[O-])o2)cc1	-6	4	/	8	7	/	/	/
COc1ccccc1C1C(c2cccc(C)c2)=NN(c2ccccc2)C1C(=O)N1CCOC1=O (stereo unspecified)	/	/	0.65	/	/	/	/	/
O=C(Nc1cc(Cl)ccc1O)c1snnc1-c1ccccc1	13	9.8*	0.61	11	14*	5	8	4
COC(=O)N1C(C)C=C[C@]1(Cc1ccccc1)C(=O)NCCCNc1ncc(C(F)(F)F)cc1Cl (stereo partly specified)	/	/	0.69	/	/	/	/	/
O=C(NNC(=O)c1ccc2c(c1)OCO2)NC12CC3CC(CC(C3)C1)C2	4	6	0.69	9	13*	3	2	3
COc1ccccc1S(=O)(=O)Cc1ccc(C(=O)N2CCOCC2)o1	-6	1	0.72	5	35*	-1	-1	0
CN(C)CCn1nnnc1SCC1=C(C(=O)O)N2C(=O)[C@@H](NC(=O)Cc3csc(N)n3)[C@H]2SC1	-3	0	/	1	99*	103*	105*	51*
